CYP2C19 inh: human CYP2C19 inhibition | 96,000 compounds, 21% hits | CYP2C19 Supersomes, luciferin-H EGE luminescence, 30 min | inhibition, % at 5 µM;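 active = CYP2C19 inhibition above a set limit at 5 µM in the primary screen, cut at about 50% in these data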;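 also: plate controls were negative control wells for no effect and 2.5 mM tranylcypromine positive control for full effect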
CYP2C19 act: cytochrome P450 2C19 (human) activation. recombinant CYP2C19, luciferin-H EGE luminescence; active compounds read high; 0 = fully inhibited enzyme, 1 = untreated enzyme. activation factor at 5 µM. 96,000 tested, under 10 active. AID 1025;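 active = activation factor of at least 2 at 5 µM in the primary screen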;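 also: 0 = wells with 2.5 mM tranylcypromine and 1 = vehicle-only wells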
PLAP activator: human PLAP activation; P05187; purified PLAP enzyme, luminescent substrate read-out; active compounds read high; activation fold at 20 µM; 96,000 compounds, 1.2% hits; AID 696; in the data active = activation fold above about 2
CYP2C9 act: CYP2C9 (human) activation | P11712 | recombinant CYP2C9, luciferin-H conversion, luminescence; active compounds read high; factor 1 = untreated enzyme, 0 = blocked | activation factor at 5 µM | 96,000 compounds, 1.4% hits | AID 1024;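 active = activation factor of 2 or more for CYP2C9 at a 5 µM dose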;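 also: 0 = sulfaphenazole-blocked wells and 1 = vehicle-only wells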
Target sequence (P11712 whole entry, looked up): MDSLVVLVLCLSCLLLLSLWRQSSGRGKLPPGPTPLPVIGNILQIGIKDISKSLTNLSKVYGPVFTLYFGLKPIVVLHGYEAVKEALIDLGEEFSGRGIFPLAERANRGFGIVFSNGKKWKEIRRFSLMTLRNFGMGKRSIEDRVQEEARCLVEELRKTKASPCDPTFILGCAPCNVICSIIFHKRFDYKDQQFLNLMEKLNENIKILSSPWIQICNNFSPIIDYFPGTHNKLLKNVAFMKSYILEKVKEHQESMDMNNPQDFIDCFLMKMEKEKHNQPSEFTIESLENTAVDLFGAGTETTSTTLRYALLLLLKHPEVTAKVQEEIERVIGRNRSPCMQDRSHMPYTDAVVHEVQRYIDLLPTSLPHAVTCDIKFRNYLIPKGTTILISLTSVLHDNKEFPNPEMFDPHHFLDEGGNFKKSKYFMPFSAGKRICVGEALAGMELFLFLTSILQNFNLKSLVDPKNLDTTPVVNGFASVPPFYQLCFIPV
CYP2C9 inhib: blocks human cytochrome P450 2C9. CYP2C9 Supersomes, luciferin-H conversion, luminescence. inhibition, % at 5 µM. 96,000 compounds, 20% hits. AID 777;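 active = blocking of liver enzyme CYP2C9 beyond about 50% at 5 µM, limit read from the data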
* hit, by the source's call. Only some compounds are listed: those with a hit (about 31% of all), similar ones and a draw of the others.

Screening Cc1ccc(N(C(=O)c2csnn2)C(C(=O)NC(C)(C)C)c2cccs2)cc1 (configuration not stated) returned CYP2C19 inh 77*, CYP2C19 act 0.2, PLAP activator 1.1, CYP2C9 act 0.9 and CYP2C9 inhib 6.
For COc1cc(C)c(Cl)cc1S(=O)(=O)n1cnc(C)c1 the results were CYP2C19 inh 97*, CYP2C19 act 0, PLAP activator 1.7, CYP2C9 act 2* and CYP2C9 inhib -105.
Screening CCCOC(=O)NC(CC)COC(=O)Nc1cccc(C)c1C (configuration not stated) returned CYP2C19 inh 72*, CYP2C19 act 0.3, PLAP activator 1, CYP2C9 act 0.8 and CYP2C9 inhib 16.
CN(c1ccc(C(=O)NCc2ccncc2)cc1)S(C)(=O)=O was read as CYP2C19 inh 0, CYP2C19 act 1, PLAP activator 1.2, CYP2C9 act 0.6 and CYP2C9 inhib 41.
Screening O=S(=O)(NC1CCN(Cc2ccccc2)CC1)c1cccc2cccnc12 returned CYP2C19 inh 11, CYP2C19 act 0.9, PLAP activator 1.3, CYP2C9 act 1.5 and CYP2C9 inhib -54.
Screening O=C(NCc1ccc2c(c1)OCO2)c1ccc(CS(=O)(=O)c2cccc(C(F)(F)F)c2)o1 returned CYP2C19 inh 76*, CYP2C19 act 0.2, PLAP activator 1, CYP2C9 act 0.1 and CYP2C9 inhib 94*.
Screening c1ccc(-c2csc(N3CCN(c4ccccn4)CC3)n2)cc1 returned CYP2C19 inh 20, CYP2C19 act 0.8, PLAP activator 0.9, CYP2C9 act 1.1 and CYP2C9 inhib -10.
`Cc1cc(C(=O)CSc2nc3ccccc3c(=O)[nH]2)c(C)n1C` gave CYP2C19 inh 50, CYP2C19 act 0.5, PLAP activator 1.3, CYP2C9 act 0.5 and CYP2C9 inhib 49.
For CCC(C)Oc1ccccc1C1CC(=O)NC2=C1C(=O)CCC2 (configuration not stated) the results were CYP2C19 inh 2, CYP2C19 act 1, PLAP activator 1, CYP2C9 act 1 and CYP2C9 inhib -4.
O=C(c1ccccc1)c1ccc2nc(N3CCN(C(=O)c4ccco4)CC3)c3nncn3c2c1 was read as CYP2C19 inh 78*, CYP2C19 act 0.2, PLAP activator 1.4, CYP2C9 act 0.1 and CYP2C9 inhib 92*.
Cc1c(NC(=O)CSC2=C(C#N)C(c3ccccc3F)CC(=O)N2)c(=O)n(-c2ccccc2)n1C (configuration not stated) was read as CYP2C19 inh -1, CYP2C19 act 1, PLAP activator 1.3, CYP2C9 act 1.1 and CYP2C9 inhib -9.
For CC1CCN(CCNC(=O)C2CCCN(S(=O)(=O)c3cccc4nonc34)C2)CC1 (configuration not stated) the results were CYP2C19 inh 8, CYP2C19 act 0.9, PLAP activator 1.1, CYP2C9 act 0.9 and CYP2C9 inhib 14.
`Brc1ccc(CSc2nnc(-c3ccccn3)n2Cc2ccco2)cc1` gave CYP2C19 inh 48, CYP2C19 act 0.5, PLAP activator 1.3, CYP2C9 act 0.1 and CYP2C9 inhib 87*.
Cc1ccc(S(=O)(=O)NCCSc2nnnn2C)cc1 was read as CYP2C19 inh 40, CYP2C19 act 0.6, PLAP activator 0.8, CYP2C9 act 1 and CYP2C9 inhib -3.
Nc1c(C(=O)c2ccccc2)sc2snc(SCC(=O)c3ccccc3)c12 was read as CYP2C19 inh 26, CYP2C19 act 0.7, PLAP activator 1, CYP2C9 act 0.2 and CYP2C9 inhib 83*.
CCOc1ccc(NC(=O)C2CC(=O)N(c3cc(C)cc(C)c3)C2)cc1 (configuration not stated) was read as CYP2C19 inh 23, CYP2C19 act 0.8, PLAP activator 1.1, CYP2C9 act 1.7 and CYP2C9 inhib -72.
Screening CCOC(=O)CSc1nc2ccccc2n1CC(=O)N(C(C)C)C(C)C returned CYP2C19 inh -13, CYP2C19 act 1.1, PLAP activator 1, CYP2C9 act 1 and CYP2C9 inhib 4.
Cn1c(=O)c(=O)n(C)c2cc(S(=O)(=O)Nc3ccc4c(c3)OCCO4)ccc21 was read as CYP2C19 inh -2, CYP2C19 act 1, PLAP activator 0.9, CYP2C9 act 0.5 and CYP2C9 inhib 54*.
Screening CS(=O)(=O)N(CC(=O)NC1CC2CCC1C2)c1cccc(C(F)(F)F)c1 (configuration not stated) returned CYP2C19 inh 43, CYP2C19 act 0.6, PLAP activator 1, CYP2C9 act 0.8 and CYP2C9 inhib 22.
`CCOC(=O)c1cnc2c(Cl)c(Cl)ccc2c1N1CCN(C)CC1` gave CYP2C19 inh 3, CYP2C19 act 1, PLAP activator 1.5, CYP2C9 act 0.9 and CYP2C9 inhib 10.
Screening COc1ccc(C(=O)Cn2nnc(-c3ccccc3NC(=O)C3CCCCC3)n2)cc1 returned CYP2C19 inh 19, CYP2C19 act 0.8, PLAP activator 1.2, CYP2C9 act 0.1 and CYP2C9 inhib 85*.
Screening COc1ccc(C)c(S(=O)(=O)Nc2ccc(OCC(=O)O)cc2)c1 returned CYP2C19 inh -10, CYP2C19 act 1.1, PLAP activator 1.1, CYP2C9 act 1.2 and CYP2C9 inhib -17.
O=C(NC1CCN(Cc2ccccc2)CC1)C1CCCN(S(=O)(=O)c2cccc3nonc23)C1 (configuration not stated) was read as CYP2C19 inh 53*, CYP2C19 act 0.5, PLAP activator 1.8, CYP2C9 act 1.1 and CYP2C9 inhib -15.
For CCOc1ccc(-n2c(N)c(C(=O)NCc3ccco3)sc2=S)cc1 the results were CYP2C19 inh 25, CYP2C19 act 0.7, PLAP activator 1, CYP2C9 act 0.4 and CYP2C9 inhib 57*.
CC(NC(=O)c1cc(-c2ccc3c(c2)OCO3)nc2ccccc12)C(C)(C)C (configuration not stated) was read as CYP2C19 inh 30, CYP2C19 act 0.7, PLAP activator 1.2, CYP2C9 act 0.4 and CYP2C9 inhib 56*.
`O=C(NNc1cccc(Cl)n1)Nc1cccc(Cl)c1` gave CYP2C19 inh 72*, CYP2C19 act 0.3, PLAP activator 0.8, CYP2C9 act 0.8 and CYP2C9 inhib 17.
Screening CCOc1ccccc1OCC(=O)NC1CCCCC1 returned CYP2C19 inh 23, CYP2C19 act 0.8, PLAP activator 0.9, CYP2C9 act 1.2 and CYP2C9 inhib -16.
`COC(=O)c1sc(S(=O)(=O)N2CCN(c3ccc(OC)cc3)CC2)c(C(=O)OC)c1C` gave CYP2C19 inh 2, CYP2C19 act 1, PLAP activator 1.3, CYP2C9 act 1 and CYP2C9 inhib 2.
Screening CN1CCc2c(sc3c2c(=O)n(-c2ccccc2)c2nnc(SCc4ccc(Cl)cc4)n32)C1 returned CYP2C19 inh -7, CYP2C19 act 1.1, PLAP activator 1.5, CYP2C9 act 0.9 and CYP2C9 inhib 9.
Screening O=S(=O)(Cc1ccc(Cl)cc1)CC(O)COCc1ccccc1 (configuration not stated) returned CYP2C19 inh 40, CYP2C19 act 0.6, PLAP activator 0.8, CYP2C9 act 0.7 and CYP2C9 inhib 25.
